Assay [1] is described as follows: NCI Yeast Anticancer Drug Screen. Data for the rad50 strain (AID 155).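 Note: 0% = growth of vehicle-only cultures of the same strain.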 The settings on record: S. cerevisiae rad50 strain growth inhibition, stronger effect = higher value. An outline of the steps:
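Vehicle-treated cultures provide the reference for the growth inhibition reported for compound-exposed, repair-deficient yeast.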

The nature of assay [2]: NCI Yeast Anticancer Drug Screen. Data for the mec2-1 strain (AID 157). To be noted: S. cerevisiae mec2-1 strain, stronger effect = higher value. An outline of the steps: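 Test agents were screened against the mec2-1 yeast strain, with defined DNA repair or cell cycle alteration. Growth was scored as inhibition against vehicle-only controls.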
Assay [3] can be described thus: NCI Yeast Anticancer Drug Screen. Data for the sgs1 mgt1 strain (AID 161).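 Note: 0% = growth of cultures given vehicle only.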 To be noted: S. cerevisiae sgs1 mgt1 strain, stronger effect = higher value. In outline: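 Mutant yeast exposed to compound; growth scored against vehicle-only wells.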
Assay [4] is described as follows: NCI Yeast Anticancer Drug Screen. Data for the cln2 rad14 strain (AID 165).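 Note: 0% = growth equal to vehicle treated cultures.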 The settings on record: S. cerevisiae cln2 rad14 strain, stronger effect = higher value. In outline:
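Growth of compound-exposed yeast (cln2 rad14 genotype) measured and expressed as inhibition relative to vehicle.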

Assay [5] is described as follows: NCI Yeast Anticancer Drug Screen. Data for the bub3 strain (AID 167). To be noted: S. cerevisiae bub3 mutant strain, stronger effect = higher value. In outline:
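Mutant yeast screening strain plus compound; vehicle-treated cultures serve as the 0% inhibition reference.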

Assay [6] can be described thus: NCI Yeast Anticancer Drug Screen. Data for the mlh1 rad18 strain (AID 175). To be noted: S. cerevisiae mlh1 rad18 strain growth inhibition, stronger effect = higher value. In outline: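 In this whole-cell yeast screen, a strain with altered DNA damage repair is challenged with compound, and its growth is measured against matched vehicle-treated controls.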
Where [7] appears, read: at 5.0 µM (retest, dose inferred, filed as 0.5).
Setting [8] is: at 50.0 µM (retest, dose inferred, filed as 5.0).

Compounds without any hit were thinned out: in the full panel of roughly 79,000, 15% have a hit. A number with no mark means an inactive call. Activity calls are given as the source filed them. Cut-off read from the data, not from the text of the source: active = growth inhibition above about 70%; inactive = the rest.

The source of these data is PubChem BioAssay (NCI).

With `COC(=O)c1c[nH]c2ccc(Br)cc12`, the growth inhibition was -3% in assay [1] (setting [7]); 23% in assay [1] (setting [8]); 30.9% in assay [1] (at 50.0 µM); 8% in assay [2] (setting [7]); 43% in assay [2] (setting [8]); 28.8% in assay [2] (at 50.0 µM). Besides, the growth inhibition was -1% in assay [3] (setting [7]); 19% in assay [3] (setting [8]); 31.8% in assay [3] (at 50.0 µM); -9% in assay [4] (setting [7]); -20% in assay [4] (setting [8]); 44% in assay [4] (at 50.0 µM). For the same molecule, the growth inhibition in assay [5] (setting [7]) is 7%; in assay [5] (setting [8]), 22%; in assay [5] (at 50.0 µM), 68.5%; in assay [6] (setting [7]), 23%; in assay [6] (setting [8]) it was 40%; in assay [6] (at 50.0 µM) it was 40.5%.
In the case of `Cc1cc(O)ccc1N=Nc1ccccc1`, the growth inhibition was 10% in assay [1] (setting [7]); 99% (active) in assay [1] (setting [8]); 99.7% (active) in assay [1] (at 50.0 µM); -1% in assay [2] (setting [7]); 99% (active) in assay [2] (setting [8]); 99.8% (active) in assay [2] (at 50.0 µM). For the same molecule, the growth inhibition in assay [3] (setting [7]) was -1%; in assay [3] (setting [8]), 99% (active); in assay [3] (at 50.0 µM), 99.7% (active); in assay [4] (setting [7]), -8%; in assay [4] (setting [8]), 99% (active); in assay [4] (at 50.0 µM), 99.4% (active). For the same molecule, the growth inhibition in assay [5] (setting [7]) was 14%; in assay [5] (setting [8]) it was 99% (active); in assay [5] (at 50.0 µM), 99.5% (active); in assay [6] (setting [7]), 1%; in assay [6] (setting [8]), 99% (active); in assay [6] (at 50.0 µM) it was 99.7% (active).
On to `CCOC(=O)Cc1csc(/N=C\c2c(O)c3ccccc3oc2=O)n1`, for which the growth inhibition in assay [1] (setting [7]) was 22%; in assay [1] (setting [8]) it was 38%; in assay [1] (at 50.0 µM), -4.35%; in assay [2] (setting [7]), 16%; in assay [2] (setting [8]), 25%; in assay [2] (at 50.0 µM), -32.4%. The growth inhibition is 22% in assay [3] (setting [7]); 37% in assay [3] (setting [8]); -10.9% in assay [3] (at 50.0 µM); 26% in assay [4] (setting [7]); 21% in assay [4] (setting [8]); 18.7% in assay [4] (at 50.0 µM). Also, the growth inhibition was 20% in assay [5] (setting [7]); 42% in assay [5] (setting [8]); -27.1% in assay [5] (at 50.0 µM); 24% in assay [6] (setting [7]); 45% in assay [6] (setting [8]); 41.4% in assay [6] (at 50.0 µM).
On to `Cc1ccc(S(=O)(=O)NNC2Oc3cc4c(cc3C(c3ccccc3O)C2C)OCO4)cc1` (configuration not stated), for which the growth inhibition in assay [1] (setting [7]) is -12%; in assay [1] (setting [8]), 98% (active); in assay [1] (at 50.0 µM), 97.4% (active); in assay [2] (setting [7]) it was -3%; in assay [2] (setting [8]), 98% (active); in assay [2] (at 50.0 µM), 95.7% (active). Besides, the growth inhibition in assay [3] (setting [7]) was -2%; in assay [3] (setting [8]), 98% (active); in assay [3] (at 50.0 µM) it was 95.7% (active); in assay [4] (setting [7]), 19%; in assay [4] (setting [8]), 97% (active); in assay [4] (at 50.0 µM), 97% (active). For the same molecule, the growth inhibition in assay [5] (setting [7]) is -11%; in assay [5] (setting [8]) it was 98% (active); in assay [5] (at 50.0 µM), 96.2% (active); in assay [6] (setting [7]) it was 22%; in assay [6] (setting [8]), 97% (active); in assay [6] (at 50.0 µM), 96.2% (active).
Take `CN(C)CCN(C)N=Nc1c(-c2cccs2)n[nH]c1C(F)(F)F`: the growth inhibition in assay [1] (setting [7]) was 98% (active); in assay [1] (setting [8]), 99% (active); in assay [1] (at 50.0 µM) it was 99.1% (active); in assay [2] (setting [7]), 99% (active); in assay [2] (setting [8]) it was 100% (active); in assay [2] (at 50.0 µM) it was 99.7% (active). In addition, the growth inhibition in assay [3] (setting [7]) is 99% (active); in assay [3] (setting [8]) it was 100% (active); in assay [3] (at 50.0 µM), 99.6% (active); in assay [4] (setting [7]), 99% (active); in assay [4] (setting [8]), 98% (active); in assay [4] (at 50.0 µM) it was 99.3% (active). The growth inhibition is 99% (active) in assay [5] (setting [7]); 99% (active) in assay [5] (setting [8]); 99.5% (active) in assay [5] (at 50.0 µM); 99% (active) in assay [6] (setting [7]); 100% (active) in assay [6] (setting [8]); 99.5% (active) in assay [6] (at 50.0 µM).
`Cc1nnc2nc3c(nn12)c1ccccc1n3C`: the growth inhibition in assay [1] (setting [7]) is -155%; in assay [1] (setting [8]), -54%; in assay [1] (at 50.0 µM), 46.3%; in assay [2] (setting [7]), -49%; in assay [2] (setting [8]) it was -33%; in assay [2] (at 50.0 µM), 31.8%. Also, the growth inhibition was -65% in assay [3] (setting [7]); -46% in assay [3] (setting [8]); 15.8% in assay [3] (at 50.0 µM); -60% in assay [4] (setting [7]); -44% in assay [4] (setting [8]); 75.8% (active) in assay [4] (at 50.0 µM). The growth inhibition was -64% in assay [5] (setting [7]); -57% in assay [5] (setting [8]); -0.35% in assay [5] (at 50.0 µM); -146% in assay [6] (setting [7]); -77% in assay [6] (setting [8]); 5.45% in assay [6] (at 50.0 µM).
Regarding `Nc1cccc2c1C(=O)c1cccc(Cl)c1C2=O`, the growth inhibition in assay [1] (setting [7]) was 31%; in assay [1] (setting [8]) it was 83% (active); in assay [1] (at 50.0 µM), 87.7% (active); in assay [2] (setting [7]) it was 3%; in assay [2] (setting [8]), 16%; in assay [2] (at 50.0 µM) it was 11.8%. The growth inhibition in assay [3] (setting [7]) is 0%; in assay [3] (setting [8]) it was 14%; in assay [3] (at 50.0 µM), 21.1%; in assay [4] (setting [7]), 1%; in assay [4] (setting [8]), 2%; in assay [4] (at 50.0 µM), -82%. The growth inhibition in assay [5] (setting [7]) was 5%; in assay [5] (setting [8]), 21%; in assay [5] (at 50.0 µM), 58%; in assay [6] (setting [7]), 11%; in assay [6] (setting [8]), 30%; in assay [6] (at 50.0 µM), 50.3%.
Turning to `Clc1ccc(C2=C(c3ccccc3)C(c3ccc(Cl)cc3)N3C(=N[C@H]4CCCC[C@@H]43)N2)cc1` (some centres not stated), the growth inhibition was 4% in assay [1] (setting [7]); 15% in assay [1] (setting [8]); 88.2% (active) in assay [1] (at 50.0 µM); 9% in assay [2] (setting [7]); 7% in assay [2] (setting [8]); 88.4% (active) in assay [2] (at 50.0 µM). Further, the growth inhibition was -14% in assay [3] (setting [7]); -27% in assay [3] (setting [8]); 89.3% (active) in assay [3] (at 50.0 µM); -1% in assay [4] (setting [7]); -5% in assay [4] (setting [8]); 90% (active) in assay [4] (at 50.0 µM). Also, the growth inhibition in assay [5] (setting [7]) was -1%; in assay [5] (setting [8]) it was -1%; in assay [5] (at 50.0 µM), 87.7% (active); in assay [6] (setting [7]), 7%; in assay [6] (setting [8]), 7%; in assay [6] (at 50.0 µM), 91.5% (active).
`COC(=O)C1C(O)C(C)C(=O)C(C)/C=C\C=C(C)C(=O)Nc2c(C)c(OC(C)=O)c3c(c2O)C(=O)C(C)=C2OCOC(=C23)C(C)=CC(C)(O)C(O)C(C)C1O` (configuration not stated): the growth inhibition in assay [1] (setting [7]) was 9%; in assay [1] (setting [8]), 52%; in assay [1] (at 50.0 µM) it was 88.1% (active); in assay [2] (setting [7]), -3%; in assay [2] (setting [8]) it was 77% (active); in assay [2] (at 50.0 µM), 88.8% (active). Further, the growth inhibition in assay [3] (setting [7]) was 0%; in assay [3] (setting [8]) it was 59%; in assay [3] (at 50.0 µM) it was 92.2% (active); in assay [4] (setting [7]), 9%; in assay [4] (setting [8]) it was 75% (active); in assay [4] (at 50.0 µM) it was 75.6% (active). Moreover, the growth inhibition is -4% in assay [5] (setting [7]); 76% (active) in assay [5] (setting [8]); 87.3% (active) in assay [5] (at 50.0 µM); -19% in assay [6] (setting [7]); 68% in assay [6] (setting [8]); 81% (active) in assay [6] (at 50.0 µM).
